Screening results from PubChem.
The list is not random: actives were taken first. Their share in the collection is about 3.4%.
Sm TGR inh = blocks Schistosoma mansoni thioredoxin glutathione reductase. Q962Y6. purified TGR, DTNB reduction, TNB absorbance 405 nm. Potency, µM (highest dose often 114 µM), most hits filed as inhibitors. actives 3% (n = 360,000); further: nearly all actives have a fitted effect of over 60% in size
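Kinetic colorimetric format: TGR-catalysed, NADPH-driven DTNB reduction monitored via TNB absorbance. Enzyme dispensed at 20 nM; compound exposure 15 min at room temperature before reaction start.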
Giardia FBPA inh = blocks Giardia fructose-bisphosphate aldolase activity; purified Giardia FBPA; actives 0.71% (n = 290,000); Potency, µM (highest dose often 59.6 µM), usual class: inhibitors; A8B2U2; further: nearly all actives have a fitted effect of over 55% in size
Target sequence (A8B2U2 whole entry, looked up): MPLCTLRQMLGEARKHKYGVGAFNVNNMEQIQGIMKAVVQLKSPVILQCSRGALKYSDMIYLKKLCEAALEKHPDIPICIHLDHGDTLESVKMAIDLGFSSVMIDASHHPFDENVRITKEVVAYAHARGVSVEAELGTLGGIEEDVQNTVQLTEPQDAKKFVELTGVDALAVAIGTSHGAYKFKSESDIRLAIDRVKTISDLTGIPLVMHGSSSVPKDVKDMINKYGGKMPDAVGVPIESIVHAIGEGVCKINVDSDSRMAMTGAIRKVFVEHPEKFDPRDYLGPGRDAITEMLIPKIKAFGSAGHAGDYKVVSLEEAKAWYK
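40 nM FBPA preincubated 10 min at RT with compound (up to 57.5 uM final), then substrate plus GAPDH/TPI/NAD/arsenate coupling and diaphorase/resazurin added. Fluorescence read after 20 min at RT, 525/598 nm.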
AmpC inh no detg = AmpC beta-lactamase inhibition without detergent; AID 485341; Potency, µM (titrated, usually from 57.1 µM), most hits filed as inhibitors; actives 0.52% (n = 330,000); AmpC nitrocefin hydrolysis, absorbance 480 nm, 0.0001% Triton; P00811; further: nearly all actives have a fitted effect of over 20% in size
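20 mM phosphate pH 7.0 + 0.01% (detergent screen) or 0.0001% Triton X-100; 5.3 nM AmpC reagent; cpd preinc 15 min RT; nitrocefin (800 uM stock) to start; A480 q20 s × 4 min; Activity was normalised to no-enzyme and no-compound control wells.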
RE007 growth inh = less growth of the S. pombe RE007 Vpr strain; S. pombe RE007 Vpr strain, BacTiter-Glo ATP luminescence, 24 h; AID 651644; Potency, µM (top dose mostly 92.2 µM), hits mostly inhibitors; actives 0.21% (n = 360,000); active means well fitted falling curve with a large enough effect; inconclusive means small, poorly fitted or top-dose-only effect; inactive means no such curve, though single readings can be large or run the other way; further: nearly all actives have a fitted effect of over 50% in size
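Fission yeast RE007 carrying one integrated HIV-1 vpr copy, seeded at OD 0.01 in PMG+AL medium with 23 nL pinned compound. Grown 24 h at 30 degrees; viability read by BacTiter-Glo luminescence after 5 min.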
AmpC inh detg = inhibitors of E. coli AmpC beta-lactamase with detergent; P00811; AmpC hydrolysis of nitrocefin, absorbance 480 nm, 0.01% Triton; Potency, µM (titrated, usually from 114 µM), hits mostly inhibitors; actives 0.041% (n = 370,000); AID 485294; further: nearly all actives have a fitted effect of over 25% in size
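20 mM phosphate pH 7.0 + 0.01% (detergent screen) or 0.0001% Triton X-100; 5.3 nM AmpC reagent; cpd preinc 15 min RT; nitrocefin (800 uM stock) to start; A480 q20 s × 4 min; Activity was normalised to no-enzyme and no-compound control wells.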
Large screens that a line does not name were inactive. Unless noted, the call rests on the fitted dose curve; in most records, active means well fitted curve in the direction sought with a large enough effect; inconclusive means small, poorly fitted or top-dose-only effect, or another doubt; inactive means no such curve, though single readings can be large; an effect the other way counts as inactive or inconclusive.

CC(=O)c1ccc(-n2c(CCC(=O)O)ccc2-c2cccs2)cc1	Sm TGR inh 0.891µM
CS(=O)(=O)Nc1ccc(C2=NN(C(=O)C3CCCCC3)C(c3cccs3)C2)cc1 (centres undefined)	AmpC inh no detg 7.1µM
CCN1C(=O)/C(=c2\sc3nc(=O)c(Cc4ccccc4)nn3c2=O)c2ccccc21	Sm TGR inh 3.55µM
Nc1c(S(=O)(=O)c2ccccc2)c2nc3ccccc3nc2n1CCN1CCOCC1	none
O=C(O)c1cc(-c2ccco2)nc2ccc(Br)cc12	Sm TGR inh 0.708µM
Cc1cccc(CSCc2ccc(C(=O)O)o2)c1	Sm TGR inh 50.1µM
Cc1oc(C)c2c(=O)ccc3c(c12)OC(N)=C(C#N)C3c1ccccc1 (centres undefined)	Sm TGR inh 28.2µM, AmpC inh no detg inconclusive
C/C(=N\NC(=O)c1cccc(Cl)c1)C1C(=O)c2ccccc2C1=O	none
Cc1cc(=O)n2[nH]c(-c3ccsc3-n3c(C)ccc3C)cc2n1	Sm TGR inh 20µM, Giardia FBPA inh inconclusive
O=C(O)CCCNc1cc(N2CCC3(CC2)OCCO3)c2noc3c2c1C(=O)c1ccccc1-3	Sm TGR inh 8.91µM, Giardia FBPA inh inconclusive (no result: RE007 growth inh)
O=C(Nc1ccc(Br)c(Cl)c1)C1CC1	AmpC inh no detg 2.24µM, RE007 growth inh inconclusive
COc1ccc(OC)c(NC(=O)c2cc(S(=O)(=O)NCc3ccco3)ccc2F)c1	AmpC inh detg inconclusive
CNc1ccc(Br)cc(C(=O)/C=C/c2ccc(OC)cc2OC)c1=O	Sm TGR inh inconclusive, Giardia FBPA inh inconclusive, AmpC inh no detg inconclusive, AmpC inh detg inconclusive
CNc1n[nH]c(-c2ccccc2)n1	none (no result: Sm TGR inh, Giardia FBPA inh, AmpC inh no detg, AmpC inh detg)
COc1cccc(C2C(C(=O)/C=C/c3ccco3)=C(O)C(=O)N2CCN2CCOCC2)c1 (centres undefined)	Sm TGR inh 4.47µM, Giardia FBPA inh inconclusive
Cc1ccc(C(=O)c2ccc([N+](=O)[O-])cc2)cc1C	none
N#CC1=C2SCN(Cc3ccco3)CN2C(=O)CC1c1c(F)cccc1Cl (centres undefined)	Sm TGR inh 44.7µM, Giardia FBPA inh inconclusive
O=C(O)/C=C/C(=O)Nc1ccccc1SC(F)(F)C(F)(F)C(F)(F)F	Sm TGR inh 45µM
COc1ccc(Cl)cc1NC(=S)NN1CCOCC1	Sm TGR inh 35µM
O=[N+]([O-])c1c(NCCO)cc(N2CCC3(CC2)OCCO3)c2nonc12	Giardia FBPA inh inconclusive
O=C1CC(N2CCN(S(=O)(=O)c3ccccc3)CC2)C(=O)N1c1ccccc1 (centres undefined)	Sm TGR inh 50µM
CCCCn1c(=N)n(CC(=O)c2ccc([N+](=O)[O-])cc2)c2ccccc21	Giardia FBPA inh inconclusive (no result: RE007 growth inh)
Cc1ccc(CNC(=O)C(C)n2nc(C)c3sc4ccccc4c3c2=O)cc1 (centres undefined)	none (no result: Giardia FBPA inh, AmpC inh no detg, RE007 growth inh)
CC(CCCC(C)(C)O)NC(=O)c1ccc2oc(CCc3ccccc3)nc2c1 (centres undefined)	none
CCCCS/C(=C(/C#N)C(N)=O)c1cc2c([nH]1)CCCC2	Sm TGR inh 10µM
N/C(COc1cccc(Cl)c1)=N\O	none
O=C(CSc1nnc(-c2cccnc2)n1Cc1ccco1)Nc1nc(-c2ccc(F)cc2)cs1	Sm TGR inh inconclusive
CCc1ccccc1N1CC23C=CC(O2)C(C(=O)O)C3C1=O (centres undefined)	AmpC inh no detg 3.5µM
Cc1cc(C(=O)Nc2nnc(-c3ccccc3)s2)no1	RE007 growth inh inconclusive, AmpC inh detg inconclusive
O=C(c1[nH]ncc1-c1cccc(Br)c1)C1CO1 (centres undefined)	Sm TGR inh 11µM
O=C1/C(=C\c2ccccc2)CCC/C1=C/c1ccccc1	none (no result: Sm TGR inh, Giardia FBPA inh, AmpC inh no detg, AmpC inh detg)
Nc1ccc(-n2nc3ccccc3n2)cc1	none (no result: Sm TGR inh, Giardia FBPA inh, AmpC inh no detg, AmpC inh detg)
CC(C)CCNC(=S)Nc1ccccn1	Sm TGR inh 45µM
O=C(NCC12CC3CC(CC(C3)C1)C2)c1nn2c(c1Cl)NC(c1ccco1)CC2C(F)(F)F (centres undefined)	none
